In PubChem BioAssay (NCI):
The panel holds about 79,000 compounds, 15% with a hit somewhere; the sample as a whole holds those more often. No stated cut-off is given here; in the data, active means growth inhibition above about 70%; inactive means the rest.

What was measured:
[1] = NCI Yeast Anticancer Drug Screen. Data for the rad50 strain (AID 155);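 further: 0% = growth of vehicle-only cultures of the same strain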; settings: S. cerevisiae rad50 strain growth inhibition; at 50.0 µM; active compounds read high
Summary of the method: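 Cells are treated with compound, grown, and their growth is then scored against vehicle-only cultures of the same repair-deficient yeast strain.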

[2] = NCI Yeast Anticancer Drug Screen. Data for the mec2-1 strain (AID 157); settings: S. cerevisiae mec2-1 strain, at 50.0 µM, active compounds read high
Summary of the method: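 Vehicle-treated cultures served as reference for growth inhibition of compound-exposed mec2-1 yeast.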

[3] = NCI Yeast Anticancer Drug Screen. Data for the sgs1 mgt1 strain (AID 161);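 further: 0% = growth of cultures given vehicle only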; settings: S. cerevisiae sgs1 mgt1 strain, at 50.0 µM, active compounds read high
Summary of the method: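 Read-out: growth inhibition vs vehicle controls. Cells: mutant yeast strain deficient in DNA damage repair.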

[4] = NCI Yeast Anticancer Drug Screen. Data for the cln2 rad14 strain (AID 165);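 further: 0% = growth equal to vehicle treated cultures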; settings: S. cerevisiae cln2 rad14 strain, at 50.0 µM, active compounds read high
Summary of the method: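 Each compound was tested on cln2 rad14 yeast. Inhibition of growth was calculated against vehicle-exposed controls.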

[5] = NCI Yeast Anticancer Drug Screen. Data for the bub3 strain (AID 167); settings: S. cerevisiae bub3 mutant strain, at 50.0 µM, active compounds read high
Summary of the method: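 Part of a panel of yeast mutants defective in DNA damage repair or cell cycle regulation. Each strain is grown with compound, and inhibition is calculated relative to solvent-treated cultures.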

[6] = NCI Yeast Anticancer Drug Screen. Data for the mlh1 rad18 strain (AID 175); settings: S. cerevisiae mlh1 rad18 strain growth inhibition; at 50.0 µM; active compounds read high
Summary of the method: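 Vehicle-treated cultures served as the reference for growth inhibition in a yeast strain carrying DNA damage repair alterations exposed to each compound.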

Measured: growth inhibition

CCN(CC)CCCNc1ccc([N+](=O)[O-])c2nc3ccccc3c(N)c12
inactive: [1] 21.4% | [2] -0.2% | [3] 15.8% | [4] 32.9% | [5] -17.1% | [6] 63.8%

NC(N)=NCCS(=O)(=O)O
inactive: [1] 5.8% | [2] 7.35% | [3] -2% | [4] 9.1% | [5] -2.35% | [6] 20.4%

COc1cccc(/C=C2\C(=O)N(C(=O)c3ccc(NC(C)=O)cc3)N=C2C)c1
inactive: [1] -43.9% | [2] -25.8% | [3] -57% | [4] -17.2% | [5] -38% | [6] -40.1%

CCOC(=O)C1=C(NC(=O)C(c2ccccc2)c2ccccc2)OCC1
inactive: [1] 4.7% | [2] 4.75% | [3] 5.05% | [4] -48.5% | [5] -13.3% | [6] 7.85%

Cc1ccccc1C(=O)OC1CCCC1
inactive: [1] 13.1% | [2] -1.45% | [3] 2.95% | [4] -19.4% | [5] 8.1% | [6] 0.5%

CC(=O)OC1CCC2(C)C(=CCC3C2CCC2(C)C3CC(Br)C2(O)C(C)=O)C1 (stereo unspecified)
inactive: [1] 41.9% | [2] 24.1% | [3] 15% | [4] 17.7% | [5] 4.1% | [6] 30.4%

COc1csn[n+]1-c1ccc(C)cc1
inactive: [1] 7.7% | [2] 3.65% | [3] 9.45% | [4] 7.5% | [5] 14.8% | [6] 9.65%

ON(C(=NCc1ccccc1)c1ccccc1)c1ccccc1
inactive: [1] 2.25% | [2] 10.6% | [3] 9.65% | [4] -17.4% | [5] 12.4% | [6] 14.7%

Cc1cccc(C(=O)C(O)c2cccc(C)n2)n1 (stereo unspecified)
inactive: [1] 7.75% | [2] -18.4% | [3] -1.55% | [4] 8.2% | [5] -20.3% | [6] 4.4%

CC(C)(CO[C@H]1C[C@H]2CC[C@@]1(C)C2(C)C)[N+](=O)[O-]
inactive: [1] 25.4% | [2] -7% | [3] 50% | [4] -17.4% | [5] 12.9% | [6] 18.4%

CCOc1ccc(N=Nc2c(C)nc(N)nc2-c2ccccc2)cc1
inactive: [1] 20.1% | [2] -14.7% | [3] 4.1% | [4] -4.75% | [5] 35.4% | [6] 24.4%

CC(=O)C1OC1c1ccccn1 (stereo unspecified)
inactive: [1] -5.15% | [2] 3.7% | [3] -9.5% | [4] 55.8% | [5] 3.4% | [6] 3.35%

CC1(O)CCC(C(C)(C)C)CC1 (stereo unspecified)
inactive: [1] 22.6% | [2] 12.3% | [3] -1.2% | [4] 2.05% | [5] 2.95% | [6] 11.1%

CC(=O)O[C@]12CCCCCC1C1(O)C(O)CCCC[C@H]12 (stereo partly specified)
inactive: [1] 10.2% | [2] -23.6% | [3] -21.2% | [4] 4.45% | [5] -10.3% | [6] -16.4%

Cc1ccccc1C(c1ccccc1)C(CO)CO (stereo unspecified)
inactive: [1] -1% | [2] 0.15% | [3] 2.9% | [4] -64.3% | [5] -5.4% | [6] -17.4%

Cc1ccc2c(c1)C1(OC(=O)c3ccccc31)c1ccc(F)cc1O2 (stereo unspecified)
inactive: [1] 55% | [2] 12.8% | [3] 36.9% | [4] 36.8% | [5] 22.7% | [6] 18.1%

Nn1c(Cc2ccccc2)n[nH]c1=O
inactive: [1] 10.2% | [2] -13.3% | [3] 12.2% | [4] 6.55% | [5] -9.4% | [6] -14.2%

Nc1ccc(/C=C/c2ccc(N)cc2)cc1
inactive: [1] 9.05% | [2] -0.95% | [3] -1.4% | [4] -1.25% | [5] 8.9% | [6] 5.05%

COC(=O)c1cc(Cl)ccc1OCC(=O)NCc1ccc(Cl)cc1
inactive: [1] 9.1% | [2] -3.3% | [3] 11.8% | [4] -5.85% | [5] -26.1% | [6] 12.1%

Cc1cc2c(=O)c3ccc(Cl)cc3[nH]c2c(C(N)=O)c1C
inactive: [1] 22.2% | [2] 7.4% | [3] 14.5% | [4] 26.3% | [5] 6.6% | [6] 13.3%

COC(=O)c1cc(-c2ccccc2)nc2c(Cl)cc(Cl)cc12
inactive: [1] -4.4% | [2] -12.1% | [3] -5.55% | [4] -28.6% | [5] 11.7% | [6] -14.4%
